Results taken from PubChem BioAssay (NCI).
This is part of a sample that, as a whole, favours compounds with a hit. Of some 83,000 tested, about 20% had one in any assay.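 Method: cells in 96-well plates; compound added at one concentration; 48 h incubation; percent growth measured; values under 10 scored active.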 Values without a mark were called inactive. Active and inactive are the calls of the source.

tested on: HOP-62 NSCLC; assay: NCI-60 one-dose screen, 48 h (100 = growth as untreated, 0 = no growth, -100 = all killed); conditions: 10 µM unless noted
Procedure: Growth inhibition of the HOP-62 human Non-Small Cell Lung tumor cell line is measured as a screen for anti-cancer activity. Cells are grown in 96 well plates and exposed to the test compound for 48 hours. Compounds are tested at a single concentration, which is 10^-5 M for most compounds. The reported endpoint is percent growth (GI% or GIPRCNT), where numbers from 0 - 100% represent growth inhibition, and numbers from -100% - 0 represent cell death. For example, a value of 40 represents 60% growth inhibition. A value of 0 means no net growth occurred over the course of the experiment. A value of -40 indicates 40% of cells at the beginning of the experiment died by the end of the experiment. A value of -100 means all cells are dead at the end of the experiment.
NCI-60 Human Tumor Cell Lines Screen was performed using the standard one-dose NCI protocol, which is described in more detail at https://dtp.cancer.gov/discovery_development/nci-60/default.htm.
Compounds with GIPRCNT values below 10 were considered active. Activity score was based on GIPRCNT using the following formula: […]
Score is 0 for GIPRCNT values of 100 or above, 50 for GIPRCNT values of 0, and 100 for GIPRCNT values of -100.

SMILES	growth
C/C(=N\Nc1nc(C)cs1)c1cc2ccccc2o1	63.6%
CCOC(=O)C(=Cc1cccc(C#N)c1)C(=O)OCC	115%
CN(C)c1ccc(C(=NO)c2ccc(N(C)C)cc2)cc1	46.2%
O=c1[nH]c(-c2ccc(Cl)cc2)cn1-c1ccc(-n2cc(-c3ccc(Cl)cc3)[nH]c2=O)cc1	99.8%
COc1ccccc1-n1c(-c2cc(O)ccc2C)cn2c3c(=O)[nH]c(=O)n(C)c3nc12	68.2%
Cc1nn(-c2ccccc2)c(N2CCCCC2)c1/C=N/NC(=O)Cn1c(=O)sc2ccccc21	77.3%
COc1cccc(NC(=O)c2cccc(C3CCc4c(cc(OC)c(OC)c4OC)O3)c2)c1 (stereo not given)	85.2%
CC1=C(C(=O)n2c3ccccc3c3ccccc32)C(c2cccc([N+](=O)[O-])c2)C(C(=O)n2c3ccccc3c3ccccc32)=C(C)N1	102%
COc1cc(C2C3=C(COC3=O)N(CCO)c3cc4c(cc32)OCCO4)cc(OC)c1OC (stereo not given)	15.4%
COc1ccc(OC)c(-c2cn3nc(-c4c[nH]c5ccc(Br)cc45)sc3n2)c1	60.9%
CCOC(=O)N1CCN(S(=O)(=O)c2oc(-c3ccc(Cl)cc3)nc2C#N)CC1	96%
COc1ccc(C(c2cc(OC)c(OC)c(OC)c2)N2CCCC2)cc1 (stereo not given)	79.5%
C=CCn1c(SCC(=O)Nc2ccc(C(=O)/C=C/c3ccc(OC)cc3)cc2)nnc1-c1ccccc1	91.6%
N#C/C(=C\c1ccc(Br)cc1)c1cc2ccccc2[nH]1	86.3%
CC(O)c1ncc(/C=C2\SC(=S)N(Cc3ccccc3)C2=O)s1 (stereo not given)	104%
COc1cc2ncnc(Nc3ccc(F)c(Cl)c3)c2cc1OCC(=O)N1CCN(c2ccc(F)cc2)CC1	95.2%
CS(=O)(=O)Nc1cc(-c2ccc3ncnc(Nc4ccc5c(cnn5Cc5cccnc5)c4)c3c2)cnc1Cl	51.2%
CN1CCN(CCOc2ccc(-c3cnc4c(-c5ccc(C(F)(F)F)cc5)cnn4c3)cc2)CC1	37.5%
C=CC(=O)N1CCN(c2ccc3cccc(NC(=O)c4cnc(C)cn4)c3n2)CC1	41.1%
Cc1ccc(C)n1/C=C/n1c(C)ccc1C	114%

SMILES	growth
COc1cc(-c2nc(NC(C)=O)sc2-c2ccnc(NCCNS(=O)(=O)c3ccccc3)n2)ccc1Cl	34.2%
Cc1ccc2nc(Cl)c(Cn3nnnc3SCc3ccccc3)cc2c1	86%
CCN1CCN(CC(=O)Nc2nc3ccc(NCc4ccc(Br)cc4)cc3s2)CC1	64.8%
O=C1/C(=C/c2ccc(C(F)(F)F)cc2)COc2ccc(O)c(O)c21	-36.7% (active)
O=C(O)c1cn(C2CC2)c2cc(N3CCN(C(=O)N/N=C/c4ccccc4)CC3)c(F)cc2c1=O	107%
C=CCN=C(N)SCCCCCCSC(N)=NCC=C	75.1%
COC1=CC(c2ccc[nH]2)=N/C1=C\c1[nH]c(C)c(CC(=O)OCc2ccccc2)c1C	1.96% (active)
C/C(C=O)=C\c1ccc2c(c1)OCO2	108%
COc1cccc(C(=O)OCC(O)C(=O)NC23CC4CC(CC(C4)C2)C3)c1 (stereo not given)	104%
CC1(C)CCC(S(=O)(=O)c2ccc3c(c2)/C(=N\O)c2cc(S(=O)(=O)N4CCN(c5ccc(F)cc5O)CC4)ccc2-3)CC1	-88.1% (active)
COc1ccc(C2=C/C(=C\c3ccc(Cl)cc3)C(=O)N2/N=C/c2ccc(Cl)cc2)cc1	97.8%
CC1O[C@@H]2C[C@@](O)([C@H]1O)n1c3ccccc3c3c4c(c5c6ccccc6n2c5c31)C(=O)NC4=O (stereo not given in full)	13.4%
Cn1c(O)c(C(/C=C/c2ccccc2)=Nc2ccccc2N)c(=O)n(C)c1=O	105%
Cc1ccc(O)c(NC(=O)c2ccc(CNc3ccnc(C(F)(F)F)c3)cc2)c1	56%
O=C(N/N=C/c1ccc(O)cc1O)c1ccc(Nc2ccnc(C(F)(F)F)c2)cc1	31.1%
COc1ccc2[nH]cc(-c3nc(-c4cn(C)c5ccncc45)cs3)c2c1	95.4%
CCOC(=O)c1c(C)c2c(n1C)CSc1cc(S(=O)(=O)c3ccccc3)c(=O)[nH]c1-2	57.5% [100 µM]
NC(=O)c1ccc(NC(=O)c2oc3ccccc3c2-c2cnn(-c3ccccc3)c2)cc1	5.91% [50 µM] (active)
Clc1ccc(-c2nc(-c3c[nH]c4ncccc34)cs2)cc1	6.83% [100 µM] (active)
CCCCCCCCNc1cc2c3c(c1)CCCN3CCC2	27%
